14 molecules from PubChem BioAssay (NCI) can be followed below.

Holding throughout (assay): NCI-60 one-dose screen, 48 h (100 = growth as untreated, 0 = no growth, -100 = all killed)
Assay [1] deals with NCI-H226 lung. The settings on record: 10 µM.
In assay [2] the test system is NCI-H322M lung. The settings on record: 10 µM unless noted.
For assay [3], the system named is HOP-62 NSCLC. The conditions noted are these: 10 µM unless noted.
Assay [4] relates to HOP-92 NSCLC. The settings on record: 10 µM unless noted.
Assay [5] deals with NCI-H522 lung. The settings on record: 10 µM.
Assay [6] relates to A549/ATCC NSCLC. The conditions noted are these: 10 µM unless noted.
For assay [7], the system named is 786-0 renal. The settings on record: 10 µM unless noted.
The subject of assay [8] is COLO 205 colon. The settings on record: 10 µM unless noted.
In assay [9] the test system is NCI-H460 lung. The conditions noted are these: 10 µM unless noted.

This is part of a sample that, as a whole, favours compounds with a hit. Of some 83,000 tested, about 20% had one in any assay.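 Interpretation: 100, growth as untreated; towards 0, rising growth inhibition; 0, no net growth; 0 to -100, cell death. Compounds scoring below 10 were considered active.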 Unmarked numbers belong to inactive results. The source made the active and inactive calls.

Consider `Cc1nc2cc(Nc3nc(Nc4ccc(F)cc4)nc(-c4ccc(Cl)cc4)n3)ccc2n1Cc1ccccc1`, for which the growth in assay [1] is 86.5%; in assay [2] it was 94%; in [3], 80.6%; in [4], 35.1%; in [5], 82.8%; in [6], 57.4%. For the same molecule, the figures for the growth in assay [7] and in assay [8] were 91% and 61.8%, respectively.
`CCOC(=O)C(CC(c1ccccc1)N1CCCCC1)[N+](=O)[O-]` (stereo not given): the growth in assay [1] was 82.9%; in assay [2], 88.5%; in assay [3] it was 86%; in assay [9], 68%; in [5] it was 59.4%; in [6], 76.4%. Moreover, the growth in assay [7] is 93.3%; in [8], 108%.
For `Cc1nc2cc(Nc3nc(N4CCCCC4)nc(N4CCOCC4)n3)ccc2n1Cc1ccccc1`, the growth in assay [1] is 28.4%; in assay [3], 44.5%; in assay [9] it was 4.87% (active); in assay [4], -28.2% (active); in [5], 37.9%; in assay [6] it was -0.889% (active). Besides, the growth is 10.9% in [7] and 41% in assay [8].
Turning to `Brc1ccc(SCN(CSc2ccc(Br)cc2)Cc2ccccc2)cc1`, the growth in assay [1] is 76.6%; in assay [3], 120%; in [9], 63.1%; in [4] it was 59.7%; in assay [5] it was 73%; in assay [6], 45.8%. The growth was 60.8% in assay [7] and 108% in assay [8].
As for `CCN(C(=O)c1ccc2c3c(cccc13)C=C2)c1ccccc1`, the growth in assay [1] was 93.3%; in assay [3], 99.8%; in assay [9] it was 111%; in [4], 86.5%; in assay [5] it was 79.1%; in assay [6], 80.2%. For the same molecule, the growth in assay [7] is 91.1%; in assay [8] it was 119%.
For the molecule `COC(=O)[C@@]12CC[C@@H](C)[C@]3(C[C@@H](c4ccoc4)OC3=O)[C@H]1CC[C@@H]1O[C@@]12C`, the growth in assay [2] was 104%; in assay [3] it was 94.2%; in [9], 103%; in assay [4] it was 92.4%; in [5], 84.9%; in assay [6], 103%. The growth in assay [7] was 99.3%.
Turning to `Cc1ccc(NS(=O)(=O)c2ccc(-c3cnc(C4CC4)o3)cc2)cc1`, the growth in assay [2] is 69%; in assay [3] it was 36.4%; in assay [9] it was 7.82% (active); in assay [4] it was 57%; in assay [5], 9.2% (active); in assay [6], 40.2%. The growth in assay [7] is 50.8%.
On to `COC1(OC)C2(Cl)C=C(c3ccccc3)C1(Cl)C(Cl)=C2Cl` (stereo not given), for which the growth was 102% in [1]; 93.9% in [3]; 113% in assay [9]; 77.7% in [4]; 80.9% in [5]; 99.8% in assay [6]. For the same molecule, the growth in assay [7] is 103%; in assay [8] it was 108%.
In the case of `CC1(C)N=C(N)N=C(N)N1c1cccc(OCCOc2cccc([N+](=O)[O-])c2)c1`, the growth was 98.2% in assay [1]; 93% in assay [3]; 86.4% in [4]; 7.73% (active) in assay [5]; 20.4% in assay [6]; 81.7% in assay [7]. Moreover, the growth in [8] is 35%.
Consider `O=C1C(Br)=C(c2ccccc2)C(=O)C(Br)=C1c1ccccc1`, for which the growth in assay [1] was 95.1%; in [3], 111%; in [9] it was 99.5%; in assay [4], 92.1%; in assay [5], -61% (active); in [6], 87.6%. Further, the growth in assay [7] was 95.7%; in [8], 90.9%.
For `CCOc1ccc(/C=N\N2CCCCCC2)cc1OCC`, the growth in assay [1] is 90.7%; in assay [3] it was 93.8%; in assay [4] it was 54.2%; in assay [5], 97.8%; in assay [6] it was 106%; in assay [7] it was 106%. Further, in assay [8], the growth was 84.2%.
For the molecule `CCOC(=O)c1cc2c(n(C)c1=O)-c1cnn(-c3ccc(OC)cc3)c1CC2`, the growth was 107% in assay [1]; 108% in assay [3]; 108% in assay [9]; 104% in [4]; 83.3% in [5]; 98.2% in assay [6]. The values for the growth in assay [7] and in [8] were 101% and 109%, respectively.
Regarding `O=C(Nc1ccc(Cl)c(Cl)c1)OCn1ncc2ccc([N+](=O)[O-])cc21`, the growth in assay [1] is 81.3%; in assay [3] it was 71.6%; in assay [5], 49.4%; in [6], 82.8%; in assay [7], 83.3%; in assay [8], 93.2%.
For the molecule `COc1ccc(-n2ncc3c2ccc2cc(S(=O)(=O)c4ccccc4)c(=O)n(C)c23)cc1`, the growth in [1] was 52.6%; in assay [3], 72.5%; in assay [9], 88.8%; in [5], 33.2%; in assay [6] it was 86.8%; in [7], 82.3%. Moreover, in assay [8], the growth is 108%.
